Reference: PubChem BioAssay (Tox21)
Records with an inconclusive call do not appear. Active and inactive are the calls of the source. Unless noted, calls follow the shape of the dose curve; as a rule, active = well fitted curve in the direction sought with a large enough effect in the repeat runs; inconclusive = weak or mixed curves; inactive = no such curve, though single readings can be large; an effect the other way counts as inactive or inconclusive.

What was measured:
[1] = qHTS assay to identify small molecule agonists of the vitamin D receptor (VDR) signaling pathway - cell viability counter screen (AID 743224); also: % is scaled to controls: 0 for no effect and ±100 for the full control effect; nearly all actives have a fitted effect of over 50% in size
Summary of the method: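 Viability is measured in the same wells as the VDR-bla reporter assay: after 16 h compound treatment and 2 h substrate loading, CellTiter-Glo is added and luminescence read 30 min later.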

[2] = qHTS assay to identify small molecule antagonists of the vitamin D receptor (VDR) signaling pathway - cell viability counter screen (AID 743225); also: % is scaled to controls: 0 for no effect and ±100 for the full control effect; nearly all actives have a fitted effect of over 50% in size
Summary of the method: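 Cells (VDR-UAS-bla HEK 293T) are plated, rested 4 h at 37C, dosed with compound and 3 nM final 1-alpha,25-dihydroxy vitamin D3, and incubated 16 h. Viability is taken from CellTiter-Glo luminescence in the reporter wells.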

[3] = qHTS assay to identify small molecule agonists of the NFkB signaling pathway (AID 1159509; active = well fitted curve in the direction sought with a large enough effect in the signal ratio in the repeat runs, not every such curve was filed as active; the % refers to the signal ratio; also: % is scaled to controls: 0 for no effect and ±100 for the full control effect)
Summary of the method: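 NFkB-bla ME-180 cells carry a beta-lactamase reporter under an NF-kB response element. They were plated overnight, then exposed to compounds for 5 h at 37 C. Read-out is LiveBLAzer FRET after 1.5 hr at room temperature (405 nm excitation; 460/530 nm emission).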

[4] = qHTS assay to identify small molecule agonists of the NFkB signaling pathway - cell viability counter screen (AID 1159515; calls by dose curve; also: % is scaled to controls: 0 for no effect and ±100 for the full control effect; nearly all actives have a fitted effect of over 55% in size)
Summary of the method: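 Multiplexed viability readout: after the 5 hr compound exposure and 1.5 hr FRET substrate step, CellTiter-Glo reagent went into the same NFkB-bla ME-180 wells; ATP luminescence was measured after 30 min at room temperature.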

[5] = qHTS assay to identify small molecule agonists of the endoplasmic reticulum stress response signaling pathway - cell viability counter screen (AID 1159517; calls by dose curve; also: % is scaled to controls: 0 for no effect and ±100 for the full control effect; nearly all actives have a fitted effect of over 50% in size)
Summary of the method: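 CellTiter-Glo was added to wells already read for beta-lactamase FRET, and luminescence was recorded 30 min later. Cells: ESRE-bla HeLa, 1,500 per well, compound exposure 5 hr at 37 C.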

[6] = qHTS assay to identify small molecule antagonists of the retinoid-related orphan receptor gamma (ROR-gamma) signaling pathway - cell viability counter screen (AID 1159520); also: % is scaled to controls: 0 for no effect and ±100 for the full control effect; nearly all actives have a fitted effect of over 50% in size
Summary of the method: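 Tet-on ROR gamma CHO cells (1,000/well) were plated 4 hr, given compounds in DMSO for 2 hr at 37 C, then induced with 1 uM final doxycycline for 16 hr. Viability was read as ATP by CellTiter-Glo luminescence after 30 min.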

[7] = biological target: Nuclear receptor ROR-gamma (Homo sapiens) (UniProt P51449); assay: qHTS assay to identify small molecule antagonists of the retinoid-related orphan receptor gamma (ROR-gamma) signaling pathway (AID 1159521)
Summary of the method: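 RORγ antagonism is scored from reduced reporter luminescence in Tet-on CHO cells. Induction used 1 uM final doxycycline hyclate for 16 h at 37 C, following a 2 h compound exposure.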

[8] = qHTS assay to identify small molecule agonists of the AP-1 signaling pathway - cell viability counter screen (AID 1159525; calls by dose curve; also: nearly all actives have a fitted effect of over 55% in size)
Summary of the method: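 ME-180 AP-1-bla, 2500 cells/well, Opti-MEM + 0.5% dialyzed FBS; overnight 37 °C; cpd 15-pt titration, 5 h 37 °C; CellTiter-Glo 30 min RT; luminescence read; normalised to TOAB and DMSO controls.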

[9] = qHTS assay to identify small molecule agonists of the AP-1 signaling pathway (AID 1159526; calls by dose curve; also: % is scaled to controls: 0 for no effect and ±100 for the full control effect)
[10] = biological target: Retinoic acid receptor RXR-alpha (Homo sapiens) (UniProt P19793); assay: qHTS assay to identify small molecule agonists of the RXR signaling pathway (AID 1159527; calls by dose curve; also: % is scaled to controls: 0 for no effect and ±100 for the full control effect; nearly all actives have a fitted effect of over 35% in size)
Summary of the method: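 qHTS of the Tox21 10K library in GeneBLAzer RXR-alpha HEK 293T cells carrying a beta-lactamase reporter […]; 16 hr treatment, 9-cis retinoic acid as agonist control, FRET read-out.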

[11] = qHTS assay to identify small molecule agonists of the RXR signaling pathway - cell viability counter screen (AID 1159529)
Summary of the method: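 Cell viability is measured by CellTiter-Glo luminescence, 30 min at room temperature, in wells already read for beta-lactamase. Engineered HEK 293T cells (RXR-alpha-UAS-bla) are dosed 16 hr at 37 C. Tetraoctyl ammonium bromide serves as positive control.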

[12] = qHTS assay to identify small molecule antagonists of the retinoid acid receptor (RAR) signaling pathway - cell viability counter screen (AID 1159551); also: % is scaled to controls: 0 for no effect and ±100 for the full control effect; nearly all actives have a fitted effect of over 35% in size
Summary of the method: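 Cytotoxicity counter screen in C3RL4 cells: 6 h compound exposure with 1 uM retinol (final), viability from cellular ATP by luminescence.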

[13] = qHTS assay to identify small molecule antagonists of the retinoic acid receptor (RAR) signaling pathway (AID 1159552)
Summary of the method: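 Quantitative HTS in C3RL4 RARE-luciferase reporter cells. Compounds were added with 1 uM (final) retinol; luminescence was read after 6 hr.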

[14] = qHTS assay to identify small molecule agonists of the retinoic acid receptor (RAR) signaling pathway (AID 1159553); details: C3RL4 RARE luciferase reporter, agonist, 6 h; activation: at 73.3 µM (top of the series); also: % is scaled to controls: 0 for no effect and ±100 for the full control effect
Summary of the method: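 Agonist activity was scored in C3RL4 cells bearing a retinoic acid response element luciferase construct. Cells were treated with compounds for 6 hr at 37 C, and luciferase signal was measured as luminescence.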

[15] = biological target: Luciferin 4-monooxygenase (Photinus pyralis) (UniProt P08659); assay: qHTS assay to identify small molecule inhibitors of firefly luciferase (AID 1224835); also: % is scaled to controls: 0 for no effect and ±100 for the full control effect; nearly all actives have a fitted effect of over 25% in size
Summary of the method: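 Quantitative HTS format; KM concentrations of both substrates. Purified P. pyralis FLuc activity quantified from luminescence images.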

[16] = qHTS assay to identify small molecule agonists of the constitutive androstane receptor (CAR) signaling pathway - cell viability counter screen (AID 1224836); also: % is scaled to controls: 0 for no effect and ±100 for the full control effect; nearly all actives have a fitted effect of over 45% in size
Summary of the method: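 Counter screen multiplexed with the CAR reporter readout: HepG2 cells co-transfected with hCAR and the CYP2B6-2.2kb construct receive a 15-concentration compound series and 0.75 uM PK11195 (final), then CellTiter-Fluor fluorescence is read after 23 h.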

[17] = qHTS assay to identify small molecule antagonists of the constitutive androstane receptor (CAR) signaling pathway - cell viability counter screen (AID 1224837); also: % is scaled to controls: 0 for no effect and ±100 for the full control effect; nearly all actives have a fitted effect of over 45% in size
Summary of the method: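 Multiplexed cytotoxicity read-out for the CAR antagonist screen: double-stable HepG2-CYP2B6-hCAR cells co-treated with 50 nM CITCO (final) and compound over 15 concentrations, incubated 23 hr, then assessed by CellTiter-Fluor fluorescence.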

[18] = qHTS assay to identify small molecule antagonists of the estrogen related receptor (ERR) signaling pathway from Tox21 library - cell viability counter screen (AID 1224834); also: % is scaled to controls: 0 for no effect and ±100 for the full control effect; nearly all actives have a fitted effect of over 30% in size
Summary of the method: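 Cytotoxicity of test substances is gauged in the same ERR cells used for the antagonist screen, after 17.5 h of compound treatment at 37 C, by CellTiter-Fluor fluorescence measured after 30 min.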

[19] = qHTS assay to identify small molecule agonists of the endoplasmic reticulum stress response signaling pathway (AID 1159516; active = well fitted activation curve with a large enough effect in the signal ratio in the repeat runs, not every such curve was filed as active; the % refers to the signal ratio; also: % is scaled to controls: 0 for no effect and ±100 for the full control effect)
Summary of the method: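 Tox21 10K library screened in quantitative HTS format on ESRE-bla HeLa cells, a beta-lactamase reporter under ER stress response element control; 5 hr treatment, FRET read.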

[20] = biological target: Nuclear receptor subfamily 1 group I member 3 (Homo sapiens) (UniProt Q14994); assay: qHTS assay to identify small molecule antagonists of the constitutive androstane receptor (CAR) signaling pathway (AID 1224838); also: % is scaled to controls: 0 for no effect and ±100 for the full control effect; nearly all actives have a fitted effect of over 40% in size
Summary of the method: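 Compounds were titrated across 15 concentrations onto HepG2 cells double-stably expressing hCAR and a CYP2B6-2.2kb reporter, together with 50 nM CITCO (final). After 24 h at 37 C, luciferase activity was measured by luminescence.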

Luciferin 4-monooxygenase (Photinus pyralis), sequence (P08659 whole entry, looked up): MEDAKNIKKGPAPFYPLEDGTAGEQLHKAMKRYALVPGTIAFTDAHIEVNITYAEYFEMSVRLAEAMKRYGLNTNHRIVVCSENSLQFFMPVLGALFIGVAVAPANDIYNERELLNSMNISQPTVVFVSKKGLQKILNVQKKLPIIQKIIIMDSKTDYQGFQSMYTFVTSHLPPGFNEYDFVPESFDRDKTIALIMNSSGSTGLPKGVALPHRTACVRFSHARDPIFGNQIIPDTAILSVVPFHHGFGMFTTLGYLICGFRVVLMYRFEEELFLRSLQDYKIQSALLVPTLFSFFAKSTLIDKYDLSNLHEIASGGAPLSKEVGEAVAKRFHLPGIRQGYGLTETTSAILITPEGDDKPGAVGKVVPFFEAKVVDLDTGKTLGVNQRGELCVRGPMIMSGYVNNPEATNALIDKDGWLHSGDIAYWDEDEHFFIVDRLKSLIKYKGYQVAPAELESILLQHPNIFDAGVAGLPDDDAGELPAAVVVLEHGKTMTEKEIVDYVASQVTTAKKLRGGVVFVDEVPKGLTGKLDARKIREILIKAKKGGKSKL
Retinoic acid receptor RXR-alpha (Homo sapiens), sequence (P19793 whole entry, looked up): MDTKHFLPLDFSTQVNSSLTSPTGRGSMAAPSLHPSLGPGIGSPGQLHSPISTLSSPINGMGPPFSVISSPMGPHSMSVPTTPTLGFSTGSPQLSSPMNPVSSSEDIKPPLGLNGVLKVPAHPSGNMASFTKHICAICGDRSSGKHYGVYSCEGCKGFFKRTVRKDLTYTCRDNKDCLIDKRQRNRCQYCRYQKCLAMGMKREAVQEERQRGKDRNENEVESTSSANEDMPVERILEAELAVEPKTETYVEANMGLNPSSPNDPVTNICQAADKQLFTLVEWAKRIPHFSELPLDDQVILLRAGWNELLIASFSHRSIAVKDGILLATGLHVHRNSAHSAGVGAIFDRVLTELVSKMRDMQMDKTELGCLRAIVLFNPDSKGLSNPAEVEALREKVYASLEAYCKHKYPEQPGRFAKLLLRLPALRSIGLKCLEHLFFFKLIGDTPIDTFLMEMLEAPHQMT
Nuclear receptor subfamily 1 group I member 3 (Homo sapiens), sequence (Q14994 whole entry, looked up): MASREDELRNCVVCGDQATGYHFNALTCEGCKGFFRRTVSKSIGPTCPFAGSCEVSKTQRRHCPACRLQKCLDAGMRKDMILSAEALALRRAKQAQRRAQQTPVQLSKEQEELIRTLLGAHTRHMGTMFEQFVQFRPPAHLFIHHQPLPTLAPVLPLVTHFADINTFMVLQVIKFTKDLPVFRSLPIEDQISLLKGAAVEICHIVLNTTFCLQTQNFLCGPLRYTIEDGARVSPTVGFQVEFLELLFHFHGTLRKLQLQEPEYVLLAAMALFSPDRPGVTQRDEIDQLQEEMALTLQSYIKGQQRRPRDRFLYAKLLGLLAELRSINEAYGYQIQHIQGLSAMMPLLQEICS

O=C(c1ccc2c(c1)C(=O)OC2=O)c1ccc2c(c1)C(=O)OC2=O
inactive: outcome [1] | outcome [2] | outcome [3] | outcome [4] | outcome [5] | outcome [6] | outcome [7] | outcome [8] | outcome [9] | Potency [10] | outcome [11] | outcome [12] | Potency [13] | Potency [14] | Potency [15] | outcome [16] | Potency [17]

COC(OC)C(C)c1ccccc1 (stereo not given)
inactive: outcome [2] | outcome [3] | outcome [4] | outcome [5] | outcome [6] | outcome [7] | outcome [8] | outcome [9] | Potency [10] | outcome [12] | Potency [13] | Potency [14] | Potency [15] | outcome [16] | Potency [17]

COC(=O)CCC(=O)O
inactive: outcome [1] | outcome [2] | outcome [3] | outcome [4] | outcome [5] | outcome [6] | outcome [7] | outcome [8] | outcome [9] | Potency [10] | outcome [11] | outcome [12] | Potency [13] | Potency [18] | outcome [16] | Potency [17]

C=CCOCC(O)CCl (stereo not given)
inactive: outcome [1] | outcome [2] | outcome [3] | outcome [19] | outcome [5] | outcome [6] | outcome [7] | outcome [8] | outcome [9] | Potency [10] | outcome [12] | Potency [13] | Potency [18] | Potency [15] | outcome [16]

CCC(O)C(C)(C)C (stereo not given)
inactive: outcome [1] | outcome [2] | outcome [3] | outcome [19] | outcome [6] | outcome [7] | outcome [8] | outcome [9] | Potency [10] | outcome [11] | outcome [12] | Potency [13] | Potency [14] | Potency [18] | Potency [15] | outcome [16] | Potency [17]

O=C(Oc1ccccc1C(=O)O)c1ccccc1O
inactive: outcome [1] | outcome [2] | outcome [3] | outcome [19] | outcome [5] | outcome [6] | outcome [7] | outcome [8] | outcome [9] | Potency [10] | outcome [11] | outcome [12] | Potency [13] | Potency [14] | Potency [15] | outcome [16] | Potency [17]

BrC/C=C/CBr
inactive: outcome [1] | outcome [2] | outcome [3] | outcome [19] | outcome [5] | activity, negative = cytotoxicity [6] -4.58% [at 19 µM] | activity change, negative = inhibition [7] -16.8% [at 19 µM] | viability change, negative = cytotoxic [8] 1.78% [at 15.8 µM] | activation [9] -6.33% [at 15.8 µM] | activation [10] 4.67% [at 15.8 µM] | activity change, negative = cytotoxicity [11] -1.93% [at 15.8 µM] | activity change, negative = cytotoxicity [12] 3.13% [at 19 µM] | activity, negative = inhibition [13] 22.9% [at 19 µM] | Potency [14] | viability change, negative = cytotoxic [18] 0.661% [at 19 µM] | viability change, negative = cytotoxic [16] 0.935% [at 19 µM]

CCOC(=O)CC(CC(=O)OCC)(OC(C)=O)C(=O)OCC
inactive: outcome [1] | outcome [2] | outcome [3] | outcome [5] | outcome [6] | outcome [7] | outcome [8] | outcome [9] | Potency [10] | outcome [11] | outcome [12] | Potency [13] | Potency [14] | Potency [15] | outcome [16] | Potency [17] | Potency [20]

Cc1ccc(C(=O)C(=O)O)cc1C
inactive: outcome [1] | outcome [2] | outcome [3] | outcome [19] | outcome [5] | outcome [6] | outcome [7] | outcome [8] | outcome [9] | Potency [10] | outcome [12] | Potency [13] | Potency [14] | Potency [18] | Potency [15] | outcome [16] | Potency [17]

O=c1[nH]c(=O)c2ccccc2o1
inactive: outcome [1] | outcome [2] | outcome [3] | outcome [19] | outcome [5] | outcome [6] | outcome [7] | outcome [8] | outcome [9] | Potency [10] | outcome [11] | outcome [12] | Potency [13] | Potency [14] | Potency [18] | Potency [15] | outcome [16] | Potency [17]
